In PubChem BioAssay:
Inconclusive results are not listed. The source made the active and inactive calls.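 Rule for the calls, unless noted: active = percent response above a set limit, the screen-wide mean plus 3 SD (cut at about 130% in these data); inactive = the rest.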

Columns and labels:
[1] = yeast TOR pathway RPL19A-GFP modulators, primary screen, cell-based, S. cerevisiae, multiplex flow cytometry (AID 1862; in the data active = percent of DMSO control GFP below about 86%;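 note: lower values mimic rapamycin by blocking the RPL19A rise seen in DMSO cells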); conditions: S. cerevisiae RPL19A-GFP strain, flow cytometry fluorescence, 3 h; at 10 µM; stronger effect = lower value
[2] = modulators of MEP2-GFP levels in yeast, primary screen, S. cerevisiae, multiplex flow cytometry (AID 1867;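 active = GFP response, as percent of the DMSO control, above the screen-wide mean plus 3 SD, about 139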;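 note: median GFP channel fluorescence of barcode-gated MEP2-GFP cells measured by flow cytometry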); conditions: S. cerevisiae MEP2-GFP strain, 3 h, at 10 µM, stronger effect = higher value, 100% means same as DMSO wells
[3] = modulators of CIT2-GFP expression in yeast, primary screen, S. cerevisiae, GFP fusion, multiplex flow cytometry (AID 1870); conditions: 3 h, at 10 µM, stronger effect = higher value;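 note: barcoded CIT2-GFP strain pooled with four other GFP strains with rapamycin as positive control; median GFP fluorescence per well over plate mean of DMSO wells so 100% = DMSO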
[4] = modulators of LAP4-GFP expression in yeast, primary screen, S. cerevisiae, multiplex flow cytometry (AID 1873;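 active = GFP signal, as percent of the solvent control, above the screen mean plus 3 SD, about 149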); conditions: 3 h, at 10 µM, stronger effect = higher value
[5] = modulators of AGP1-GFP expression in yeast TOR pathway, primary screen, cell-based, multiplex flow cytometry, S. cerevisiae (AID 1887;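 active = GFP signal above the screen-wide mean plus 3 SD, that is over about 124.5% of the solvent control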;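 note: AGP1-GFP fusion strain of S. cerevisiae within a five-strain barcoded multiplex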); conditions: 3 h, at 10 µM, stronger effect = higher value
[6] = inhibitors of CD8+ T cell-vesicle binding, pilot screen, LFA-1/ICAM-1 modulator project, MLPCN validation set, flow cytometry (AID 2523;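 active = response below a set limit, under 55% cells CD8-positive and vesicle-bound, and CD8 cells' 90th-percentile brightness under 279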;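 for vesicle binding response: mean PE anti-B7-1 fluorescence of CD8+ cells relative to row control; 100% = QL9-loaded vesicles with DMSO vehicle in the same plate row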); conditions: 2C mouse CD8+ T cells, at 7 µM, stronger effect = lower value; double positive events: measured here: CD8+/vesicle+ event percentage
[7] = target: Integrin beta-1 (Homo sapiens) + Integrin alpha-4 (Homo sapiens) (UniProt P13612+P05556); test: inhibition of HUTS-21 binding to VLA-4, pilot screen, VLA-4 allosteric modulator project, U937 cells, HUTS-21 mAb, flow cytometry, validation set (AID 2674;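 active = inhibition above 50%, about 3 SD of the validation set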;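 note: antibody binding induced by the VLA-4 ligand LDV present at three times its Kd; 0% = LDV ligand with antibody and no compound and 100% = antibody without LDV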); conditions: HUTS-21 LIBS mAb binding, at 6.7 µM, stronger effect = higher value, binding induced by LDV ligand
Integrin beta-1 (Homo sapiens) + Integrin alpha-4 (Homo sapiens), sequence (P05556 whole entry, looked up): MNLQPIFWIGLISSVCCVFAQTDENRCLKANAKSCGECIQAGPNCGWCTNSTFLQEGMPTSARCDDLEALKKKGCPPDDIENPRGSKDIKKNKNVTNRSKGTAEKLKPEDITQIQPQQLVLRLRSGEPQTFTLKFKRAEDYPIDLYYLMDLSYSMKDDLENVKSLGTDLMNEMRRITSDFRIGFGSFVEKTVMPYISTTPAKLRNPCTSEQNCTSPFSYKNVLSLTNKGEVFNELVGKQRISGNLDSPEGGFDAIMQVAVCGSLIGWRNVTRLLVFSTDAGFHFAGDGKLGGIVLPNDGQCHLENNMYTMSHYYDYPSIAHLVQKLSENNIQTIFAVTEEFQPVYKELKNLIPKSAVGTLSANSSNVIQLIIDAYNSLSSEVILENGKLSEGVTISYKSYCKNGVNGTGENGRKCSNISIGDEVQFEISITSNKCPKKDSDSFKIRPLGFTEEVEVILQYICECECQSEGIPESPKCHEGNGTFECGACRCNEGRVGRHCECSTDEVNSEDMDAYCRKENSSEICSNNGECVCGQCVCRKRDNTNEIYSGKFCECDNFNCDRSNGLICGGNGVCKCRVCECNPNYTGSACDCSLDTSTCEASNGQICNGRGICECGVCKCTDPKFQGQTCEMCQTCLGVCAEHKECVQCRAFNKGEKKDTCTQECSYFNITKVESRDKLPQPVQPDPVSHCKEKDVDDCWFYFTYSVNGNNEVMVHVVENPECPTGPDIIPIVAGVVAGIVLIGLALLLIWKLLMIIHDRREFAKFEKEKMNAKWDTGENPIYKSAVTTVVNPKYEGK
Integrin beta-1 (Homo sapiens) + Integrin alpha-4 (Homo sapiens), sequence (P13612 whole entry, looked up): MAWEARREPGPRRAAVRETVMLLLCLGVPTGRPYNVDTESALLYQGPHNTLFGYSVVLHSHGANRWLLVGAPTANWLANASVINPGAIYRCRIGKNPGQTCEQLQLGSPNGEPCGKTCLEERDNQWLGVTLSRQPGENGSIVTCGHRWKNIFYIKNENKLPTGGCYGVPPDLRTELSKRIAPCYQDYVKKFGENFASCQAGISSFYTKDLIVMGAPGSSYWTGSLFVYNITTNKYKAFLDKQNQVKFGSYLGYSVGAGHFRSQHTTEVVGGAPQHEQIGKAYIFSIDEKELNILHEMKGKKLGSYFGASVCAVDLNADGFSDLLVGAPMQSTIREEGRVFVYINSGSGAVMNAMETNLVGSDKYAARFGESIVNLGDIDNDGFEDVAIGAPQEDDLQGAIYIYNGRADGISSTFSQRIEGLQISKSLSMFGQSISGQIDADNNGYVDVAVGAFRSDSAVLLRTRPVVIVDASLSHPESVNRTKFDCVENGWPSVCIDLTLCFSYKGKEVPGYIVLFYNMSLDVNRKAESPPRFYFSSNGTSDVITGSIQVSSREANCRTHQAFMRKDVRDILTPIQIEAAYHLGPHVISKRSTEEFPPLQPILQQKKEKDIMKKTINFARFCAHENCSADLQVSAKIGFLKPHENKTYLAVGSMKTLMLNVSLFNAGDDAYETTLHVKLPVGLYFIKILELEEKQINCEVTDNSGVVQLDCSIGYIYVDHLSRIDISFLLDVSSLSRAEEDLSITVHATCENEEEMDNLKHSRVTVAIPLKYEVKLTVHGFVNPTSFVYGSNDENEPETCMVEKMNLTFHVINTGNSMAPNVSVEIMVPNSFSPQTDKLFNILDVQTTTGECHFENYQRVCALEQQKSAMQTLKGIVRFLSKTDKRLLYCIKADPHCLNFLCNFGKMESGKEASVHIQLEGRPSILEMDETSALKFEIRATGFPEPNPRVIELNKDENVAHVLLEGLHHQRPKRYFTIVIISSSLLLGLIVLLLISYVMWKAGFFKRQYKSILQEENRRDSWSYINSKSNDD

[8] = superoxide lowering in aged yeast cells, pilot screen, validation compound set (AID 2706;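 active = superoxide response below 65% of plate, a cut near 3 SD across the whole screen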;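 note: yeast exposed to compound for one week at 30 degrees C before staining; 100% = mean of all compound wells on the same plate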); conditions: S. cerevisiae aging, superoxide DHE fluorescence; at 10 µM, stronger effect = lower value
[9] = target: Beta-adrenergic receptor kinase 1 (Homo sapiens) (UniProt P25098); test: GRK2 binders displacing RNA aptamer, biochemical, validation, human GRK2, bead flow cytometry (AID 488806;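 active = aptamer binding inhibition above 30%, about 3 SD of noise from non-fluorescent compounds; inactive = inhibition at or below 30%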); conditions: bead-bound GRK2, FAM-aptamer displacement, at 10 µM, stronger effect = higher value
Beta-adrenergic receptor kinase 1 (Homo sapiens), sequence (P25098 whole entry, looked up): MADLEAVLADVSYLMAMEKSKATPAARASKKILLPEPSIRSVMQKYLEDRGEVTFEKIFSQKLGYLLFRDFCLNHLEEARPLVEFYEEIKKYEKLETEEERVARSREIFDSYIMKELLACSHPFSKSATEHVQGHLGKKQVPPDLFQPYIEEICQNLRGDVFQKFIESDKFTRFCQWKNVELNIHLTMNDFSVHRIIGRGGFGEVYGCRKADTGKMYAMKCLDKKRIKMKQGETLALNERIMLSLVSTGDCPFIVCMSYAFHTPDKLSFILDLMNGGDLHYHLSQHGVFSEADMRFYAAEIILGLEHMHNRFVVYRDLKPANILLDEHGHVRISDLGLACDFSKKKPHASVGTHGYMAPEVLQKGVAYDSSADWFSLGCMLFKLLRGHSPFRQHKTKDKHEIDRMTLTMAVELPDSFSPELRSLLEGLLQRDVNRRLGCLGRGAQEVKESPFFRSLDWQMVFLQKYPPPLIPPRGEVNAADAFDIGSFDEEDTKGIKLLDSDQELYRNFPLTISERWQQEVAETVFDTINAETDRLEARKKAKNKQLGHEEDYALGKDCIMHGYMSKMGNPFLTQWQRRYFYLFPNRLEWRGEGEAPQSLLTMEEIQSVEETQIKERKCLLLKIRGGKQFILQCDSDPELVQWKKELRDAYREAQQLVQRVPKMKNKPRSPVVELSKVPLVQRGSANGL

[10] = target: AP-2 complex subunit beta (Homo sapiens) (UniProt P63010); test: inhibitors of arrestin peptide binding to AP2, pilot screen, biochemical, validation set, GST-AP2 beads, flow cytometry (AID 504541;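 active = inhibition above 54%, about 3 SD of non-fluorescent compounds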;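 note: AP2 carries R879A mutation and is captured from E. coli lysate; bead-bound FITC arrestin peptide fluorescence measuring arrestin peptide binding to AP2; 0% = DMSO wells and 100% = excess unlabeled arrestin peptide control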); conditions: FITC arrestin peptide, at 10 µM, stronger effect = higher value, AP2 beta2 appendage fragment, R879A mutant
AP-2 complex subunit beta (Homo sapiens), sequence (P63010 whole entry, looked up, the tested form may be a part, one chain of several): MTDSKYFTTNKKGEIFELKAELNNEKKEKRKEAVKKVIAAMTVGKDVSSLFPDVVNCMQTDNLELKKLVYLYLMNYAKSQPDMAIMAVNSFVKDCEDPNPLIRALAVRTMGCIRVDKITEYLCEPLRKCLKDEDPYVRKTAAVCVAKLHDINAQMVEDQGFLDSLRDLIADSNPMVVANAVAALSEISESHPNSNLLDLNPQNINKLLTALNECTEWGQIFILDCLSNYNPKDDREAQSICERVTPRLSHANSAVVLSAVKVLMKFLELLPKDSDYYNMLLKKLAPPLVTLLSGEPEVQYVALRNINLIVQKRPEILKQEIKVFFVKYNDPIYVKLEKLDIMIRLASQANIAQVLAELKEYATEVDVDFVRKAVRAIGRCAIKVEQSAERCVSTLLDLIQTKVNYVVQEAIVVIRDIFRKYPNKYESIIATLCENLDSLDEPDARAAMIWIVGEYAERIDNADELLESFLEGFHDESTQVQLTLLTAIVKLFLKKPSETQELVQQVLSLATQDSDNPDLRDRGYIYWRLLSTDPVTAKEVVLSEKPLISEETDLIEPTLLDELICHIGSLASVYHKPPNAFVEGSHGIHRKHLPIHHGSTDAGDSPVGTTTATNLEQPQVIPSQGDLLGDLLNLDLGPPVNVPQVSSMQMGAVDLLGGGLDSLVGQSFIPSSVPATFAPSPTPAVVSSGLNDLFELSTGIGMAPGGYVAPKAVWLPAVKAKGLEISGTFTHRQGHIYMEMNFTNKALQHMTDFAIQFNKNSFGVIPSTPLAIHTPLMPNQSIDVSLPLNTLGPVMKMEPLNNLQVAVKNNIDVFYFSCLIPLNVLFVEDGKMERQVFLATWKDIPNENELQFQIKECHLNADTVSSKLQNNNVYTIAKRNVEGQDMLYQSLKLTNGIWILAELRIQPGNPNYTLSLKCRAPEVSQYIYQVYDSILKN

[11] = yeast V-ATPase proton transport modulators, S. cerevisiae, pHLuorin, HTS validation (AID 504600; in the data active = response above about 15%;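 note: plate controls were DMSO for no effect and reference compound for full effect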); conditions: S. cerevisiae pHLuorin cytosolic pH, at 10 µM, stronger effect = higher value
[12] = system: anti-desmoglein-3 scFv antibody binding to human DSG3; test: inhibitors of anti-DSG3 scFv binding to DSG3, pilot screen, biochemical, validation compound set, bead-based, flow cytometry (AID 588368;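 active = binding below the plate cutoff, the plate median minus 3 SD, with a reading above zero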;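 note: signal is the median channel fluorescence of bead-bound GFP antibody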); conditions: Protein G beads, DSG3-Fc, scFv-GFP binding, at 10 µM, stronger effect = lower value
[13] = inhibitors of fungal efflux pumps CDR1, CDR2, MDR1, pilot screen, validation compound set, multiplex, phenotypic (AID 588506;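 active = efflux inhibition above 0.42, the validation set average plus 4 SD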;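 note: Nile Red retained in cells so higher fluorescence means more efflux inhibition; 0 = negative control wells and 1 = enniatin B 25 µM full block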); conditions: S. cerevisiae pump-expressing triplex, Nile Red efflux flow cytometry; at 10 µM; stronger effect = higher value; the pumps come from Candida albicans
[14] = target: ATP-binding cassette sub-family B member 6 (Homo sapiens) (UniProt Q9NP58); test: ABCB6 transporter inhibitors, pilot screen, K562-ABCB6 cells, flow cytometry, validation set (AID 588550;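 active = inhibition above the screen-wide mean plus 3 SD, about 51%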;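 note: 0% = DMSO wells and 100% = benzethonium chloride 70 µM positive control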); conditions: K562-ABCB6 porphyrin accumulation, 1 h, at 10 µM, stronger effect = higher value
ATP-binding cassette sub-family B member 6 (Homo sapiens), sequence (Q9NP58 whole entry, looked up): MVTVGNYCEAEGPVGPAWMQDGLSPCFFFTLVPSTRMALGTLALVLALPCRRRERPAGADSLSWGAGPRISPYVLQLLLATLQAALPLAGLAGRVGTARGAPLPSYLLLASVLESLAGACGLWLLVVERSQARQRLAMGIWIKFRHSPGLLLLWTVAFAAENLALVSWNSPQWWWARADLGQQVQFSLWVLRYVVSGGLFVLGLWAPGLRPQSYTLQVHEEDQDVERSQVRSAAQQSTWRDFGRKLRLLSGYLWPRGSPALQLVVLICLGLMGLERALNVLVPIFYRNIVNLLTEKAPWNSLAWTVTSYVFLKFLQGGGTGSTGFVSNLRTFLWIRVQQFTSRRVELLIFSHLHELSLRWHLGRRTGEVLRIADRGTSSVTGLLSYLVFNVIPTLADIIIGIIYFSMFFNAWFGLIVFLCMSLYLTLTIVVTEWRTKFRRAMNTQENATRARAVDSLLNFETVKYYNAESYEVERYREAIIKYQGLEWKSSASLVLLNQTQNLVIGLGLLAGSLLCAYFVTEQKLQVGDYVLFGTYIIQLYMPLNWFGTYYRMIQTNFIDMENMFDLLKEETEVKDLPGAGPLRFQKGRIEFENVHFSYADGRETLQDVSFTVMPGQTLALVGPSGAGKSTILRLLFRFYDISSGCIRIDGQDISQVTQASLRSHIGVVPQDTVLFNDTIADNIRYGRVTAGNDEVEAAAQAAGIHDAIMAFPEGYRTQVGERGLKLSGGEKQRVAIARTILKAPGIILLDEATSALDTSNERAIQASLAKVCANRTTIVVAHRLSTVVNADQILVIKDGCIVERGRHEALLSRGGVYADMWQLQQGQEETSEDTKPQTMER

[15] = promoters of myeloid differentiation in arrested cells, primary screen, cell-based, GFP/MAC1 double positive, flow cytometry, validation set (AID 588685;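 active = differentiation response of at least 50%, scaled between solvent and reference control, from cells with both markers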;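 note: compound exposure lasts four days before antibody staining and flow analysis; 0% = DMSO wells and 100% = 5 µM fulvestrant positive control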); conditions: ER-HoxA9 marrow cells, stronger effect = higher value, normalized: vehicle 0, fulvestrant 100

Row | Compound | percent of DMSO control GFP [1] | GFP response vs DMSO [2] | percent response of DMSO control [3] | GFP response vs DMSO [4] | GFP response, % of DMSO [5] | double positive events [6] [%] | vesicle binding response [6] | inhibition [7] | superoxide response (% of plate) [8] | aptamer binding inhibition [9] | inhibition [10] | response [11] | binding (% of control) [12] | efflux inhibition (fraction of control) [13] | inhibition [14] | differentiation response [15]
1 | Cc1oc2cc(O)ccc2c(=O)c1Oc1ccccc1Br | 96.9% (inactive) | 108% (inactive) | 93% (inactive) | 102% (inactive) | 98.1% (inactive) | 54.8 | 172% (inactive) | -12.4% (inactive) | 101% (inactive) | 6% (inactive) | 4.89% (inactive) | 1.47% (inactive) | 102% (inactive) | -0.31 (inactive) | 9% (inactive) | -13.1% (inactive)
2 | COc1cc(OC)cc(C(=O)N[C@@H](CCSC)c2nc3ccccc3[nH]2)c1 | 98% (inactive) | 88.7% (inactive) | 105% (inactive) | 91.3% (inactive) | 96.4% (inactive) | 49.2 | 158% (inactive) | -13.3% (inactive) | 98.5% (inactive) | 1% (inactive) | -7.65% (inactive) | 0.15% (inactive) | 99.3% (inactive) | -0.12 (inactive) | 3% (inactive) | -8.27% (inactive)
3 | COc1ccc(-c2cc3cc(OC)c(OC)cc3c(C)n2)cc1 | 103% (inactive) | 105% (inactive) | 102% (inactive) | 90.3% (inactive) | 90.7% (inactive) | 53.2 | 149% (inactive) | 5.36% (inactive) | 96% (inactive) | 6% (inactive) | 1.41% (inactive) | 1.33% (inactive) | 106% (inactive) | -0.09 (inactive) | -2% (inactive) | -8.27% (inactive)
4 | Clc1ccccc1CN1CCc2sccc2C1 | 100% (inactive) | 104% (inactive) | 99.6% (inactive) | 118% (inactive) | 119% (inactive) | 64.6 | 233% (inactive) | 6.55% (inactive) | 87.2% (inactive) | -1% (inactive) | 59.3% (active) | 0.39% (inactive) | 102% (inactive) | 0 (inactive) | 0% (inactive) | -4.99% (inactive)
5 | CCN(CC)CCOC(=O)C1(C2CCCCC2)CCCCC1 | 110% (inactive) | 101% (inactive) | 106% (inactive) | 110% (inactive) | 108% (inactive) | 50.5 | 162% (inactive) | 5.36% (inactive) | 110% (inactive) | -2% (inactive) | -6.04% (inactive) | 1.87% (inactive) | 101% (inactive) | 0.25 (inactive) | -45% (inactive) | -27.6% (inactive)
6 | COc1ccc(OC)c(-n2c(Cn3c(-c4ccccn4)nc4ccccc43)n[nH]c2=S)c1 | 98.5% (inactive) | 101% (inactive) | 93% (inactive) | 90.3% (inactive) | 91.8% (inactive) | 62.6 | 144% (inactive) | 7.22% (inactive) | 97.4% (inactive) | 1% (inactive) | 6.75% (inactive) | -0.2% (inactive) | 105% (inactive) | 0.44 (active) | -8% (inactive) | -9.89% (inactive)
7 | CN1CCCC(OC(=O)c2ccc3c(c2)OCCO3)C1 (stereo not given) | 101% (inactive) | 106% (inactive) | 108% (inactive) | 82.3% (inactive) | 96.3% (inactive) | 58.8 | 175% (inactive) | -8.64% (inactive) | 100% (inactive) | 0% (inactive) | 2.71% (inactive) | -2.88% (inactive) | 96% (inactive) | 0.41 (inactive) | 8% (inactive) | 1.41% (inactive)
8 | OC(CCN1CCCCC1)(c1ccccc1)C1CCCCC1 (stereo not given) | 107% (inactive) | 102% (inactive) | 108% (inactive) | 106% (inactive) | 105% (inactive) | 40.6 | 185% (inactive) | 0% (inactive) | 97.3% (inactive) | -3% (inactive) | -9.7% (inactive) | -2.57% (inactive) | 108% (inactive) | -0.05 (inactive) | 5% (inactive) | -8.27% (inactive)
9 | O=C(O)c1cc(-c2ccc3c(c2)OCO3)nc2ccc(Br)cc12 | 100% (inactive) | 97.9% (inactive) | 82.2% (inactive) | 127% (inactive) | 88.9% (inactive) | 67 | 182% (inactive) | -7.7% (inactive) | 108% (inactive) | -3% (inactive) | 12% (inactive) | -4.89% (inactive) | 105% (inactive) | 0.18 (inactive) | 8% (inactive) | 41.8% (inactive)
10 | COc1cc(=O)n(C)c2ccccc12 | 93.5% (inactive) | 99.9% (inactive) | 97.9% (inactive) | 90.3% (inactive) | 93.7% (inactive) | 54.6 | 136% (inactive) | 7.22% (inactive) | 103% (inactive) | 3% (inactive) | 28% (inactive) | 3.71% (inactive) | 96.9% (inactive) | 0.33 (inactive) | 3% (inactive) | -1.82% (inactive)
